# Results: the supplement of paper PMC11417369
# ± gives the standard deviation of the averaged measurements. In all, about 25,000 sequences were measured (“ln(normalized median fluorescence intensity)”: median about 8.9, highest 2% from about 10 on). The full list was thinned out, with the highest values kept by preference.
# Test system: PfAP2-LT AP2 domain (GST-tagged)
# Assay: gcPBM binding intensity (ln(normalized median fluorescence intensity)); higher = stronger DNA binding
# Method in brief: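 The highest Masliner-normalised natural-log median intensity across replicate spots of either probe orientation is reported as binding intensity. GST-tagged P. falciparum DNA-binding domains expressed in E. coli were applied for 1 h to an Agilent 4 × 180k array of primer-extended double-stranded 36-bp intergenic genomic probes plus negative controls, and bound protein was detected with Alexa488 anti-GST antibody and scanned at 488 nm.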
row,Sequence,gcPBM binding intensity (ln)
1,ACCCATAAAAAGGATACACACACACCCACCCATATA [CACACA_site8205],10.3 ± 0.29
2,TAATTATGCCAACACACACACACACCCAACTAAAAA [CACACA_site8823],9.965 ± 0.092
3,AAATCTTAATAAAGTTGTACATAATTATGTTTAATA [XGTACX_site3348],8.55 ± 0.49
4,CTGATATATAGATGTAGTACATAAAAATGACGAATT [XGTACX_site5612],8.99 ± 0.47
5,AACTTTTAGAAGAACACACACATATAGATTATGACC [CACACA_site6256],9.24 ± 0.33
6,ATTATTTTATATACATGTACATATTATATATAAAAG [XGTACX_site2735],8.51 ± 0.42
7,TATAATCCATAAGAAGCACACACATATATATATATT [CACACA_site8394],9.41 ± 0.3
8,ATAAATATTAAAAGTACACACAGATACACTAATTAT [CACACA_site1808],9.16 ± 0.36
9,TACACAAACAGACACACACACACACGCGCACAAAAA [CACACA_site7192],10.06 ± 0.042
10,TATTAATCCTTTTGCTTGGAAACATTCAAAAGGAAG [CACACA_negctrl_site1129],8.18 ± 0.41
11,TAAAAGGGGATATATGAACACACAAAAAAAAAATAT [CACACA_site8940],9.04 ± 0.64
12,TTCGTCTTTTTTCTCACACACCCTTTTTATTAAAAG [CACACA_site7225],9.05 ± 0.6
13,CACGCATACAGACACACACACACACCGATATATATA [CACACA_site8113],10.1 ± 0.37
14,TATATATATAAACACACACACATATATATATATATA [CACACA_site4584],9.94 ± 0.14
15,GGAATAACCGGACACACACACACATATATATATATA [CACACA_site5874],10.39 ± 0.057
16,CATATAAATAAATACACACACACACGCCTTATAATT [CACACA_site7830],10.19 ± 0.078
17,ATAATATAATAATACACACTCATTATATATATAAAG [CACACA_site3956],8.82 ± 0.43
18,TTTACATTAAATCACGCACACAAAAAAAAAAAAAAA [CACACA_site2418],8.94 ± 0.37
19,TTATTATTAAGACACACACACAAAAAAAAAAAAAAA [CACACA_site6805],9.26 ± 0.46
20,AATACCCATATCTTCACACATACATAATAAATTATA [CACACA_site5367],8.81 ± 0.36
21,TACAGATATAAACACACACACATATATATATATATA [CACACA_site4846],10.05 ± 0.092
22,CGCGCACCCAGACACACACACACACCGATATATATA [CACACA_site8687],10.1 ± 0.48
23,AAAAAGAAAAAACGAAGTACAATTATAAGATTATAT [XGTACX_site410],8.86 ± 0.47

row,Sequence,gcPBM binding intensity (ln)
1,ATTTTTTTTATTTTTTATATAATTTTTTTATATTAT [CACACA_negctrl_site1521],8.69 ± 0.5
2,AAATAAAAAAAATAAAAGCAATCATAATAAAAATCT [CACACA_negctrl_site161],8.79 ± 0.46
3,TACAATAAGGATAAGTGTACATATGTGCATACATAT [XGTACX_site7188],8.96 ± 0.35
4,TTATCATTATATAGTTGTACATATTTATTTATAAAA [XGTACX_site2310],8.45 ± 0.44
5,AATTTATAAAAGAAGAGGACACATATAAATATAAAT [XGTACX_site59],8.78 ± 0.52
6,AAAAATAACATATAAACACACATATATATATATATA [CACACA_site3802],9.825 ± 0.0071
7,ATTCTACACGCACATACACACATATAAATATAAATA [CACACA_site7582],9.24 ± 0.35
8,TAATAATCCACAAGCACACACACACCCATATATATA [CACACA_site1267],9.96 ± 0.13
9,TATAAAATACTGTATCGATGGGGGAGGGCGCAGGGG [TGCATGCA_negctrl_site250],10.4 ± 0.16
10,CACTAAAATAAACACACACACACACCGATATATATA [CACACA_site9379],9.96 ± 0.014
11,AAGATATGTACTAATACACACACATATATATATATA [CACACA_site8249],9.86 ± 0.14
12,AAAAAAAACGGACACACACACATAAATATATATAAA [CACACA_site4260],9.86 ± 0.34
13,TTAGTTATTAAAAAAAGTACATAAGTAGATATCATC [XGTACX_site8712],8.7 ± 0.45
14,AAAAAAAAAAGACACACACACATATTTATTTATATA [CACACA_site6484],9.67 ± 0.4
15,CAAGAAAAGAAACACACACACATATATATATATATA [CACACA_site3881],10.4 ± 0.28
16,TATCTGTATTTGTATACACACAAATGTATTTATTTA [CACACA_site4830],8.94 ± 0.44
17,CACCCATACACATACAAACACACATTCTATATATAT [CACACA_site1600],9.28 ± 0.46
18,ATATATTTAAATAAAAGTACGTAAAGGTATATTTAA [XGTACX_site8088],8.88 ± 0.44
19,TAATTATGCAGACACACACACACACCCAACTAAAAA [CACACA_site2569],9.96 ± 0.23
20,ATTCAAAAGATGTATACACACATGTGGATAATATAA [CACACA_site2443],9.21 ± 0.48
21,AGACATATAATATATACACACATATATATATATATA [CACACA_site1066],9.93 ± 0.085
22,TTAGAAATTCATTTTACACACAATTCAAAAGAATGT [CACACA_site2104],8.79 ± 0.42
23,CCCACTAAAAAACACACACACACACCCATATATATA [CACACA_site6140],10.31 ± 0.078

row,Sequence,gcPBM binding intensity (ln)
1,GATCCATTATTGATCCGTACTTATTCATGTTATATA [XGTACX_site5946],8.91 ± 0.51
2,TACAAAAATGTAGTCACACATATGTATACTTTTATG [CACACA_site5607],8.85 ± 0.42
3,CAAATGTAGAAAATGTGTACATAAAAAAAAAAAAAA [XGTACX_site8276],8.87 ± 0.47
4,ATAAAATACAGATAAACACACATATAAACACCCATA [CACACA_site5381],9.56 ± 0.32
5,AAATAAATACTAGGCACACACACATATATATATATA [CACACA_site2079],10.1 ± 0.15
6,AAAAAAAAAAAAAACACACACACACGCATACAAAAT [CACACA_site6794],10.2 ± 0.13
7,AATAATAGAAGCACCCACCCACCACCACCCACACAT [CACACA_negctrl_site1033],10.46 ± 0.028
8,TATCTCATAGTATACACACACACACCCACCCATATA [CACACA_site1739],10.1 ± 0.11
9,GAAATGGGTAAACATACACACACACCGATATATATA [CACACA_site8610],9.87 ± 0.23
10,TATATATATGGACACACACACATATAAATAAATAAA [CACACA_site4406],9.71 ± 0.49
11,TATTTACATATTTATATACACACTTTTGCGTGTCTG [CACACA_site1110],9.36 ± 0.67
12,CACAAAGACACAAACACACACACACCCACATACATA [CACACA_site452],9.86 ± 0.24
13,TGTAATAAAATAATTAGTACACATATATGTATATTT [XGTACX_site5896],8.72 ± 0.33
14,ATGGGACATATATATACACACATATATATATATATA [CACACA_site1202],9.96 ± 0.24
15,CAATCAACAAAACATACACACACATATATATATATA [CACACA_site8979],10 ± 0.33
16,CCCCCCGTGTTATATACACACATAATCAAATAAAAT [CACACA_site4111],11.1 ± 0.44
17,CATATAAATAGACACACACACACATATAAATAAATA [CACACA_site7156],10.1 ± 0.4
18,AAAAAAAAAAAAAACACACACACATAGACCTCCAAT [CACACA_site3563],10.2 ± 0.26
19,AAATATATTATAAATTGTACGTTTATATATATTATT [XGTACX_site5110],8.69 ± 0.47
20,ATAAAAATTTAAAAAGAACACACGAAAGAAGGACTT [CACACA_site3929],9.01 ± 0.53
21,CATACAGACGAACACACACACATATAAATATAAATA [CACACA_site6443],9.7 ± 0.38
22,ATATAATAAAATGACACACGCATATATATATATATA [CACACA_site2789],9.955 ± 0.021
23,AATATAAGAAAAATAACACACACATAAACATATATA [CACACA_site8899],9.54 ± 0.35

row,Sequence,gcPBM binding intensity (ln)
1,ACATACATACCCCCACGTACGTACCGAAACACCACC [XGTACX_site1982],9.74 ± 0.028
2,TAAAATGTACAGGACGCACACACATATATATATATA [CACACA_site3673],9.92 ± 0.42
3,TTTTTTTTTTAAATGTGTCCTCATTATAATATATGT [XGTACX_site5331],8.65 ± 0.47
4,CATACACCCCAACACACACACACACCCATATATAAT [CACACA_site8097],10.3 ± 0.37
5,GATGCACTTTAAAAATGTACTTATACCTTTAATTGT [XGTACX_site6395],8.76 ± 0.41
6,TATATATATATACCAACACACATACATATATATATA [CACACA_site8530],9.38 ± 0.14
7,GTAAGAAACAGACACACACACATATATATATATATA [CACACA_site794],10.21 ± 0.064
8,TAATATTTTTTGTGTACACATATATATATATATATA [CACACA_site5504],9.505 ± 0.064
9,AATATAAATAAAAACACACACACACGGATATTTATA [CACACA_site7134],10 ± 0.25
10,CACGCATACGGACACACACACACACCGATATATATA [CACACA_site4521],9.89 ± 0.33
11,ATCAACAAAACATACACACACATATATATATATATA [CACACA_site2989],10.32 ± 0.057
12,AATGGGTAAACATACACACACACATATATATATATA [CACACA_site1991],10.2 ± 0.11
13,GATATGTACTAATACACACACATATATATATATATA [CACACA_site1022],10.2 ± 0.23
14,TTTATTTTATCATTTGCACACGCACCCAGACATAAA [CACACA_site4347],9.19 ± 0.35
15,TATATTATTTTATATTGTACATACCAAATATTATAT [XGTACX_site1693],8.68 ± 0.41
16,GCTATAAATACAGACGCACACATATACATACAGATA [CACACA_site5778],9.33 ± 0.42
17,AATCATGCTCCGGAAAGTACATAAATAAATAAATAA [XGTACX_site1690],8.85 ± 0.56
18,TACACGCTAAAATACACACACACACCCACATATATA [CACACA_site4153],10.2 ± 0.11
19,AAAAAACAAAAACACACGCACACAAAAAAAAAAAAA [CACACA_site802],9.4 ± 0.33
20,AATATAAATAAAAACACACACACACCGATATATATA [CACACA_site5283],10.2 ± 0.11
21,TAAACAGACATACATACACACATACATACAGACATA [CACACA_site6997],9.61 ± 0.37
22,TATACAGATAAATACACACACACATATATATATATA [CACACA_site4845],10.3 ± 0.25
23,ATTATGTGCCAATACACACACACATCTATATTTATA [CACACA_site6359],9.67 ± 0.18
